The full data set covers some 7,900 targets. This sample favours those with a hit. About 0.6% of all pairs of compound and target were hits.
Legend:
Assay in all cases: log2 fold change, soluble protein after heating vs DMSO (PISA); higher = thermal stabilisation; K562 cells, 10 uM, 30 min; active = over 0.2 and 3.5 SD of the protein, either way, in both replicates (recomputed)
saracatinib = compound: CN1CCN(CCOc2cc(OC3CCOCC3)c3c(Nc4c(Cl)ccc5c4OCO5)ncnc3c2)CC1 [saracatinib]
Procedure, shortened: (§1)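 Quantification of soluble protein used TMTpro 16plex LC-MS/MS, with channel sums equalised. Samples were the supernatant after 21,000xg for 90 min of pooled aliquots from K562 cells (2×10^6 cells/mL) treated with 10 μM compound for 30 min, heated for 3 min over 48°C-58°C, and extracted in PBS with 0.5% NP-40 at 4°C. Values, from duplicates, describe thermal stability against control samples on a log2 fold-change scale.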

sotrastaurin = compound: CN1CCN(c2nc(C3=C(c4c[nH]c5ccccc45)C(=O)NC3=O)c3ccccc3n2)CC1 [sotrastaurin]
Procedure, shortened: as §1

alvocidib = compound: CN1CC[C@H](c2c(O)cc(O)c3c(=O)cc(-c4ccccc4Cl)oc23)[C@H](O)C1 [alvocidib]
Procedure, shortened: as §1

Tubastatin A = compound: CN1CCc2c(c3ccccc3n2Cc2ccc(C(=O)NO)cc2)C1 [Tubastatin A]
Procedure, shortened: as §1

[1] = compound: CNC(=O)C1=CC=CC=C1NC2=NC(=NC=C2Cl)NC3=C(C=C(C=C3)N4CCOCC4)OC
Procedure, shortened: as §1

defactinib = compound: CNC(=O)c1ccc(Nc2ncc(C(F)(F)F)c(NCc3nccnc3N(C)S(C)(=O)=O)n2)cc1 [defactinib]
Procedure, shortened: as §1

rucaparib = compound: CNCc1ccc(-c2[nH]c3cc(F)cc4c3c2CCNC4=O)cc1 [rucaparib]
Procedure, shortened: as §1

[2] = compound: CNc1nc(-c2ccc3c(N)n[nH]c3c2)cc(N2C[C@@H](C(=O)NC3CCCCC3)CC[C@H]2C)n1
Procedure, shortened: as §1

encorafenib = compound: COC(=O)N[C@@H](C)CNc1nccc(-c2cn(C(C)C)nc2-c2cc(Cl)cc(NS(C)(=O)=O)c2F)n1 [encorafenib]
Procedure, shortened: as §1

[3] = compound: COC(=O)[C@H](CCSC)NC(=O)C1=C(C=C(C=C1)NC[C@H](CS)N)C2=CC=CC=C2
Procedure, shortened: as §1

[4] = compound: COC1=CC=C(C=C1)CN2C=CC3=C2C=C(C=C3)C(=O)NO
Procedure, shortened: as §1

filanesib = compound: CON(C)C(=O)N1N=C(c2cc(F)ccc2F)S[C@@]1(CCCN)c1ccccc1 [filanesib]
Procedure, shortened: as §1

zotarolimus = compound: CO[C@H]1C[C@@H]2CC[C@@H](C)[C@@](O)(O2)C(=O)C(=O)N2CCCC[C@H]2C(=O)O[C@H]([C@H](C)C[C@@H]2CC[C@H](n3cnnn3)[C@H](OC)C2)CC(=O)[C@H](C)/C=C(\C)[C@@H](O)[C@@H](OC)C(=O)[C@H](C)C[C@H](C)/C=C/C=C/C=C/1C [zotarolimus]
Procedure, shortened: as §1

idasanutlin = compound: COc1cc(C(=O)O)ccc1NC(=O)[C@@H]1N[C@@H](CC(C)(C)C)[C@](C#N)(c2ccc(Cl)cc2F)[C@H]1c1cccc(Cl)c1F [idasanutlin]
Procedure, shortened: as §1

alisertib = compound: COc1cc(Nc2ncc3c(n2)-c2ccc(Cl)cc2C(c2c(F)cccc2OC)=NC3)ccc1C(=O)O [alisertib]
Procedure, shortened: as §1

[5] = compound: COc1cc2nc(-c3cc(F)ccc3O)nc(N[C@@H]3CNC[C@H]3C(C)(C)O)c2cc1OC
Procedure, shortened: as §1

gefitinib = compound: COc1cc2ncnc(Nc3ccc(F)c(Cl)c3)c2cc1OCCCN1CCOCC1 [gefitinib]
Procedure, shortened: as §1

[6] = compound: COc1cccc2cc(-c3nc([C@H]4CC[C@H](C(=O)O)CC4)n4ncnc(N)c34)[nH]c12
Procedure, shortened: as §1

lapatinib = compound: CS(=O)(=O)CCNCc1ccc(-c2ccc3ncnc(Nc4ccc(OCc5cccc(F)c5)c(Cl)c4)c3c2)o1 [lapatinib]
Procedure, shortened: as §1

pictilisib = compound: CS(=O)(=O)N1CCN(Cc2cc3nc(-c4cccc5[nH]ncc45)nc(N4CCOCC4)c3s2)CC1 [pictilisib]
Procedure, shortened: as §1

Measured: log2 fold change

RPS16 (UniProt P62249)
inactive: saracatinib -0.085 | sotrastaurin 0.004 | alvocidib 0.193 | Tubastatin A 0.05 | [1] 0.108 | defactinib 0.185 | rucaparib 0.126 | [2] 0.056 | encorafenib 0.033 | [3] 0.004 | [4] -0.117 | filanesib 0.092 | zotarolimus 0.025 | idasanutlin 0.093 | alisertib -0.167 | [5] -0.027 | gefitinib -0.014 | [6] -0.199 | lapatinib 0.046 | pictilisib -0.162

SESN2 (UniProt P58004)
Chain of UniProt P58004 (P58004 whole entry, looked up): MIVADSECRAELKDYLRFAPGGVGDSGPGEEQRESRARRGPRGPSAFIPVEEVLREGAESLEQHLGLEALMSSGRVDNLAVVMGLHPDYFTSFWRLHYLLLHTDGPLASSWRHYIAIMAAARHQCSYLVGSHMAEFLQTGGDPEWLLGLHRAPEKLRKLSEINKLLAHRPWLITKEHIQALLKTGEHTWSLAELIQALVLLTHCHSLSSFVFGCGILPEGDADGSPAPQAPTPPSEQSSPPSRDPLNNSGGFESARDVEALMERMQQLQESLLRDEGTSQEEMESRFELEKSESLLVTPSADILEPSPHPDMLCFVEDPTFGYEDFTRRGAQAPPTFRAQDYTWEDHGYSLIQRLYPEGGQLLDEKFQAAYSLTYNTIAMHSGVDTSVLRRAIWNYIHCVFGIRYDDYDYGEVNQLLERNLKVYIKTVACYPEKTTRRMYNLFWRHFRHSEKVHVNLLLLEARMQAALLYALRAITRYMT
inactive: saracatinib -0.009 | sotrastaurin -0.222 | alvocidib -0.147 | Tubastatin A 0.131 | [1] 0.039 | defactinib -0.229 | rucaparib 0.044 | [2] 0.09 | encorafenib 0.041 | [3] -0.121 | [4] 0.013 | filanesib -0.174 | zotarolimus 0.099 | idasanutlin -0.107 | alisertib -0.005 | [5] -0.112 | gefitinib 0.08 | [6] -0.085 | lapatinib 0.25 | pictilisib 0.167

RPS27A (UniProt P62979)
inactive: saracatinib 0.029 | sotrastaurin 0.107 | alvocidib 0.136 | Tubastatin A -0.013 | [1] 0.05 | defactinib 0.227 | rucaparib 0.105 | [2] 0.043 | encorafenib -0.007 | [3] 0.156 | [4] -0.084 | filanesib 0.215 | zotarolimus 0.009 | idasanutlin 0.129 | alisertib -0.041 | [5] -0.066 | gefitinib -0.076 | [6] -0.185 | lapatinib -0.006 | pictilisib -0.13

RCOR3 isoform 3 (UniProt Q9P2K3)
inactive: saracatinib -0.142 | sotrastaurin -0.011 | alvocidib -0.15 | Tubastatin A 0.142 | [1] -0.019 | defactinib -0.073 | rucaparib 0.075 | [2] -0.044 | encorafenib 0.026 | [3] -0.062 | [4] -0.019 | filanesib 0.084 | zotarolimus -0.011 | idasanutlin -0.046 | alisertib -0.145 | [5] 0.14 | gefitinib 0.013 | [6] 0.011 | lapatinib 0 | pictilisib -0.106

RETREG3 (UniProt Q86VR2)
Chain of UniProt Q86VR2 (Q86VR2 whole entry, looked up): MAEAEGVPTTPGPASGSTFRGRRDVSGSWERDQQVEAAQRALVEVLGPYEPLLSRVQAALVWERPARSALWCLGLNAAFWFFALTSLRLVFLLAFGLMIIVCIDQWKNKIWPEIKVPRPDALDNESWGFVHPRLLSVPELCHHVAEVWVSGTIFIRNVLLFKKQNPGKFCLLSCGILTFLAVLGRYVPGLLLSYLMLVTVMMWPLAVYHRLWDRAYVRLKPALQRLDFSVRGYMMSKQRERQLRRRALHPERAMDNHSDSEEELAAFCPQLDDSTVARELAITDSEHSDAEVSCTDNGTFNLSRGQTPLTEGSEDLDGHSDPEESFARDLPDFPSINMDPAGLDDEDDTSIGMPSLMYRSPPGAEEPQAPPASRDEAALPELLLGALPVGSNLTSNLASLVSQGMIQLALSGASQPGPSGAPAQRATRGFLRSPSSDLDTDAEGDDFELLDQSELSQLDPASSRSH
inactive: saracatinib 0.164 | sotrastaurin 0.035 | alvocidib -0.023 | Tubastatin A 0.022 | [1] 0.011 | defactinib -0.015 | rucaparib 0.004 | [2] -0.011 | encorafenib -0.018 | [3] 0.032 | [4] -0.038 | filanesib -0.136 | zotarolimus -0.053 | idasanutlin -0.008 | alisertib 0.029 | [5] -0.141 | gefitinib 0.035 | [6] 0.106 | lapatinib 0.037 | pictilisib 0.102

RPA1 (UniProt P27694)
Chain of UniProt P27694 (P27694 whole entry, looked up): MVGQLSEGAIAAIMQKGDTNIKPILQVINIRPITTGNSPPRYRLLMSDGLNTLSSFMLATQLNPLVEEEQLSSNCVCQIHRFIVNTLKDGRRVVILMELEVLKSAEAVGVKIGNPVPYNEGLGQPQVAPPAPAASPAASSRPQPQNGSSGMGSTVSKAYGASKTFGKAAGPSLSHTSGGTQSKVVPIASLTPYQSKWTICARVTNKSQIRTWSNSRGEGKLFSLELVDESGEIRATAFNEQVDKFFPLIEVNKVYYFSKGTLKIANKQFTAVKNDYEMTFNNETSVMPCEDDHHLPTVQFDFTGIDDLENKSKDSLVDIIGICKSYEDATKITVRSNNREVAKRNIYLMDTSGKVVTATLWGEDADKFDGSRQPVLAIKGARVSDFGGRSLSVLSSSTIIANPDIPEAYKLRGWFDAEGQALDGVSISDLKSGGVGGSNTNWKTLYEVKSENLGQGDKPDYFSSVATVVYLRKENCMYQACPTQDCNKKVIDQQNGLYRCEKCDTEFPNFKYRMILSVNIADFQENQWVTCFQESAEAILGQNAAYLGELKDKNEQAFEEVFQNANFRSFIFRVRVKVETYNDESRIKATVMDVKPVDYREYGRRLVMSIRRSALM
inactive: saracatinib -0.007 | sotrastaurin -0.016 | alvocidib -0.031 | Tubastatin A 0.039 | [1] 0.012 | defactinib -0.076 | rucaparib 0.027 | [2] -0.01 | encorafenib 0.076 | [3] -0.021 | [4] 0.053 | filanesib -0.006 | zotarolimus 0.018 | idasanutlin -0.042 | alisertib 0.027 | [5] 0.049 | gefitinib -0.001 | [6] -0.133 | lapatinib 0.006 | pictilisib -0.088

RBM12 (UniProt Q9NTZ6)
inactive: saracatinib -0.04 | sotrastaurin -0.12 | alvocidib -0.191 | Tubastatin A 0.074 | [1] 0.008 | defactinib -0.27 | rucaparib -0.109 | [2] -0.02 | encorafenib 0.061 | [3] -0.052 | [4] 0.112 | filanesib -0.033 | zotarolimus 0.021 | idasanutlin -0.039 | alisertib 0.023 | [5] -0.014 | gefitinib 0.032 | [6] 0.023 | lapatinib -0.012 | pictilisib -0.019

RPS20 isoform 2 (UniProt P60866)
inactive: saracatinib -0.1 | sotrastaurin 0.019 | alvocidib 0.196 | Tubastatin A 0.054 | [1] 0.066 | defactinib 0.216 | rucaparib 0.093 | [2] -0.009 | encorafenib 0.041 | [3] 0.001 | [4] -0.086 | filanesib 0.085 | zotarolimus 0.019 | idasanutlin 0.047 | alisertib -0.018 | [5] -0.015 | gefitinib -0.036 | [6] -0.157 | lapatinib 0.108 | pictilisib -0.006

RAB3GAP2 (UniProt Q9H2M9)
Chain of UniProt Q9H2M9 (Q9H2M9 whole entry, looked up): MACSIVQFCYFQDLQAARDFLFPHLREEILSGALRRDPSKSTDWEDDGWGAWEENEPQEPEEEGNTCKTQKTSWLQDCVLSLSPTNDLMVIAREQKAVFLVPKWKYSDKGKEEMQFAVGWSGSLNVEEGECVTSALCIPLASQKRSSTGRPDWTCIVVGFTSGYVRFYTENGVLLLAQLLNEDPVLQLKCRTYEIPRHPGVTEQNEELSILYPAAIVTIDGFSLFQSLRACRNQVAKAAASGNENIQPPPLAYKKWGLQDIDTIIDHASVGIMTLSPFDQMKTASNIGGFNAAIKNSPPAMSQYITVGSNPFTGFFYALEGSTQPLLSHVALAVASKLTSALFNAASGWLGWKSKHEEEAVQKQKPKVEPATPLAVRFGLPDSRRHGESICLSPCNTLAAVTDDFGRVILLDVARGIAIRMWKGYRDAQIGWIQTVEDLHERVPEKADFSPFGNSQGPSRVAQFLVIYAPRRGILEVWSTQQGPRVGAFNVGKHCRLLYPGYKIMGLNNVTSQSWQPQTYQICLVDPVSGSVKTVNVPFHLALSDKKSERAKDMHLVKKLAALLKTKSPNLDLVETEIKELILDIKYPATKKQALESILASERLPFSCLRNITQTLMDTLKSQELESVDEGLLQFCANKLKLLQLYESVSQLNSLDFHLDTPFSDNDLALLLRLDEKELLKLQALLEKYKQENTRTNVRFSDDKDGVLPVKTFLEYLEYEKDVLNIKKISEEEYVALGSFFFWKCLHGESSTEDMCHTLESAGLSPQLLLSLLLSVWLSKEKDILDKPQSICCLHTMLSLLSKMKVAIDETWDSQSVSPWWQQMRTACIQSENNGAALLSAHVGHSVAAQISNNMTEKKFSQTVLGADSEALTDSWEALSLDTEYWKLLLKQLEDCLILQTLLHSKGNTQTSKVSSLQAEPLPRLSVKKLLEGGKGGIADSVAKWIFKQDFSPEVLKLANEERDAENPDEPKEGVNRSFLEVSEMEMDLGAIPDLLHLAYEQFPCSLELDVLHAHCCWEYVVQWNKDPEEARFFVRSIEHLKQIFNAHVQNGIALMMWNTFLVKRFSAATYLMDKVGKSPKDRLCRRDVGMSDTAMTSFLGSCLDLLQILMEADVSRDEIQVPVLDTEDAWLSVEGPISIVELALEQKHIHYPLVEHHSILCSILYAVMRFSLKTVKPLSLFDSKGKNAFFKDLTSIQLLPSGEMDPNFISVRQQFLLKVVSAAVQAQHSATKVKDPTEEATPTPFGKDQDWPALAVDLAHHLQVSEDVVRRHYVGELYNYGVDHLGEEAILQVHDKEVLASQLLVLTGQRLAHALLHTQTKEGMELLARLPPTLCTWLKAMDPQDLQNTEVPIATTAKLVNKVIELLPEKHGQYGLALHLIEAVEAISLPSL
inactive: saracatinib -0.111 | sotrastaurin -0.195 | alvocidib -0.013 | Tubastatin A 0.058 | [1] 0.017 | defactinib -0.064 | rucaparib 0.205 | [2] 0.039 | encorafenib 0.189 | [3] -0.089 | [4] 0 | filanesib 0.049 | zotarolimus 0.101 | idasanutlin 0.01 | alisertib -0.056 | [5] 0.009 | gefitinib 0.017 | [6] -0.103 | lapatinib 0.038 | pictilisib -0.027

ROCK1 (UniProt Q13464)
Chain of UniProt Q13464 (Q13464 whole entry, looked up): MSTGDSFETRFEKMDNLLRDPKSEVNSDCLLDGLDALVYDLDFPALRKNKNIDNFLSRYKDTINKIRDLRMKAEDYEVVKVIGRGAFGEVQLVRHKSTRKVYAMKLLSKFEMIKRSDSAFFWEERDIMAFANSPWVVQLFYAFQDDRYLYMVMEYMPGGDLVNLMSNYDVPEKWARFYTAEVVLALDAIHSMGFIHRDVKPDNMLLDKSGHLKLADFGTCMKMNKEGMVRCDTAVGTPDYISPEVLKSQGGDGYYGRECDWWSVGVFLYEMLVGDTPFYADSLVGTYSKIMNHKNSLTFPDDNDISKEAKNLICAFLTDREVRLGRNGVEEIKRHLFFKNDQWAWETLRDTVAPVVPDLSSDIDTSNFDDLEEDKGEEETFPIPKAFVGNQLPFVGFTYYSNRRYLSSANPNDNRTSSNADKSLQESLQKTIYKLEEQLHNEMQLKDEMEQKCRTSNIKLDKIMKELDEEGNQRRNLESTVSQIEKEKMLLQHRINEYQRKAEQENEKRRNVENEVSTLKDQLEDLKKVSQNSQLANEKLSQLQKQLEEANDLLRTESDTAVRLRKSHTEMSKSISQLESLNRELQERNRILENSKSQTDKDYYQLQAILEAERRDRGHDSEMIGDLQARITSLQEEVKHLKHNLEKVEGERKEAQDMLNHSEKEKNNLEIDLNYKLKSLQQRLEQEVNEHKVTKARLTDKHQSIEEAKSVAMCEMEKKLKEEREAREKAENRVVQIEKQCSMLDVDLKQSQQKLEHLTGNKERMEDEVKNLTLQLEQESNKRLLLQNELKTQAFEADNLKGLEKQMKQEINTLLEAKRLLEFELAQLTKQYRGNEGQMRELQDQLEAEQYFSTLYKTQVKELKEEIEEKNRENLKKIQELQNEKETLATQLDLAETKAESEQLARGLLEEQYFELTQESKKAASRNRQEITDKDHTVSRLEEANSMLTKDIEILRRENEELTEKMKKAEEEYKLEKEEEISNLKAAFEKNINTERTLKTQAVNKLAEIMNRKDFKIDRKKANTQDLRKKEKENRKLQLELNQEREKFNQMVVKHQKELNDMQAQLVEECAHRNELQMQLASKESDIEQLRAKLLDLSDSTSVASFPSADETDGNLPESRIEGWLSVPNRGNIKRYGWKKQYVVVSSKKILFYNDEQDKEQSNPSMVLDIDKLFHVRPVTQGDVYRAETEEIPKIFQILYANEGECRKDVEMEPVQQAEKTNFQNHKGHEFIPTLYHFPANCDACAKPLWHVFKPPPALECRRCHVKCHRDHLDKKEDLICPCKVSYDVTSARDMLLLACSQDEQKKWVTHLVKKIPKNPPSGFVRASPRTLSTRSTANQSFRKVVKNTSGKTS
inactive: saracatinib -0.006 | sotrastaurin -0.056 | alvocidib -0.052 | Tubastatin A -0.009 | [1] -0.016 | defactinib -0.023 | rucaparib 0.021 | [2] 0.122 | encorafenib 0.031 | [3] -0.015 | [4] 0.037 | filanesib -0.028 | zotarolimus 0.003 | idasanutlin -0.005 | alisertib 0.067 | gefitinib -0.012 | [6] -0.005 | lapatinib 0.012 | pictilisib -0.012
active: [5] 0.246

SCCPDH (UniProt Q8NBX0)
Chain of UniProt Q8NBX0 (Q8NBX0 whole entry, looked up): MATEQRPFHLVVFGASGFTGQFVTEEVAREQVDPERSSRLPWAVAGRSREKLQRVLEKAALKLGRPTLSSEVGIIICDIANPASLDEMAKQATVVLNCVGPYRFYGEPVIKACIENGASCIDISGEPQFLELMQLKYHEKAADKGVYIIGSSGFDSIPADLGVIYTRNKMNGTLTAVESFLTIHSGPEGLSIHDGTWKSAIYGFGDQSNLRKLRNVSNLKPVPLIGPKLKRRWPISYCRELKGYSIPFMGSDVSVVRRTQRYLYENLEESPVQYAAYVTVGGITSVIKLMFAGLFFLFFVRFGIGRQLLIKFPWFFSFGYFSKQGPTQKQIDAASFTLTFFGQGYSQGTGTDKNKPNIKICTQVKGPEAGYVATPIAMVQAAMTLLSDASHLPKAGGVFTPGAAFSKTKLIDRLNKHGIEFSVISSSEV
active: [4] 0.436
inactive: saracatinib -0.063 | sotrastaurin 0.1 | alvocidib -0.057 | Tubastatin A -0.078 | [1] 0.206 | defactinib 0.121 | rucaparib -0.081 | [2] 0.183 | encorafenib -0.041 | [3] 0.002 | filanesib 0.139 | zotarolimus 0.349 | idasanutlin 0.025 | alisertib -0.058 | [5] -0.026 | gefitinib -0.016 | [6] 0.076 | lapatinib 0.015 | pictilisib 0.135

RAB8B (UniProt Q92930)
Chain of UniProt Q92930 (Q92930 whole entry, looked up): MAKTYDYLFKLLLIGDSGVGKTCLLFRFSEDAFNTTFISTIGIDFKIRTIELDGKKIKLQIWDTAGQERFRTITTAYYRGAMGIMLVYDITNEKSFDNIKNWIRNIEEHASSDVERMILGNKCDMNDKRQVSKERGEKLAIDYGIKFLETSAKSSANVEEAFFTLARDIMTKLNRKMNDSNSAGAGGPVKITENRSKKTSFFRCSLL
inactive: saracatinib 0.084 | sotrastaurin -0.058 | alvocidib -0.098 | Tubastatin A -0.054 | [1] 0.006 | defactinib -0.004 | rucaparib -0.014 | [2] 0.056 | encorafenib -0.062 | [3] -0.06 | [4] 0.258 | filanesib -0.076 | zotarolimus 0.045 | idasanutlin -0.017 | alisertib -0.035 | [5] -0.064 | gefitinib 0.021 | [6] -0.076 | lapatinib 0.023 | pictilisib -0.096

RPS2 (UniProt P15880)
inactive: saracatinib -0.058 | sotrastaurin 0 | alvocidib 0.25 | Tubastatin A 0.059 | [1] 0.064 | defactinib 0.261 | rucaparib 0.153 | [2] 0.081 | encorafenib 0.07 | [3] 0.042 | [4] -0.049 | filanesib 0.214 | zotarolimus -0.013 | idasanutlin 0.114 | alisertib -0.1 | [5] -0.027 | gefitinib -0.05 | [6] -0.184 | lapatinib 0.094 | pictilisib -0.143

— the supplement of paper PMC10849652
